For six compounds, composite z-score and z-score results are on record in PubChem BioAssay.

Experiment [1] concerns Plasmodium falciparum Sir2 (PF13_0152, Sir2A). The experiment in a line: Plasmodium falciparum Sir2A binding compounds – biochemical, small-molecule microarray, 635 nm fluorescence, primary screen (AID 1098).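 Also: score merges spot fluorescence intensity with its signal-to-noise ratio.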 The note with it: fluorescence 635 nm, higher = more signal.
The nature of experiment [2]: probe aDKK1 binding to arrayed compounds – biochemical, biotinylated probe, 635/667 nm fluorescence, primary screen (AID 1099).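 Also: score merges 667nm spot fluorescence with signal to noise across triplicate slides.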 Particulars: small-molecule microarray, higher = more signal.
Experiment [3] in a line: probe aCHRDL2 binding to arrayed compounds – biochemical, biotinylated probe, 635/667 nm fluorescence, primary screen (AID 1100). Particulars: small-molecule microarray, higher = more signal.
The nature of experiment [4]: change in splice reporter luminescence, either direction, cell-based, HEK293, spliceosome inhibition project, primary screen (AID 1101).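 Also: HEK293 cells carrying a splicing-competent luciferase reporter gene; test concentration not given here.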 The note with it: HEK293 splicing luciferase reporter, 24 h, higher = more signal, called active from +8 up or from −8 down.
Experiment [5] addresses Fibroblast growth factor 10 (Homo sapiens) (UniProt O15520). Description: compounds binding fibroblast growth factor 10 – biochemical, small-molecule microarray, 635 nm fluorescence, primary screen (AID 1102). Particulars: FGF10 binding, fluorescence 635 nm, higher = more signal.
Experiment [6] has as its system glycogen synthase kinase-3 (GSK3A per assay name; protocol says GSK3B). Description: compounds binding glycogen synthase kinase-3 – biochemical, small-molecule microarray, 635 nm fluorescence, GSK3A, primary screen (AID 1103). Also: the record names both GSK3A and GSK3B. Particulars: fluorescence 635 nm, higher = more signal.
Experiment [7] has as its target Epidermal growth factor receptor (Homo sapiens) (UniProt P00533). The experiment in a line: compounds binding epidermal growth factor receptor – biochemical, small-molecule microarray, 635 nm fluorescence, primary screen (AID 1104).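 Also: score merges 667 nm emission intensity with spot signal to noise over triplicate slides.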 Particulars: EGFR binding, higher = more signal.
Experiment [8] deals with Follistatin-related protein 3 (Homo sapiens) (UniProt O95633). The experiment in a line: compounds binding follistatin-related protein 3 – biochemical, small-molecule microarray, 635 nm fluorescence, primary screen (AID 1105).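 Also: score merges emission near 667 nm and signal to noise per printed spot across three slides.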 The note with it: FSTL3 binding, higher = more signal.
The target of experiment [9] is Dickkopf-related protein 1 (Homo sapiens) (UniProt O94907). The experiment in a line: small molecules binding DKK1 protein – biochemical, small-molecule microarray, 635 nm fluorescence scan, primary screen (AID 1106).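 Also: score merges emission near 667 nm with signal to noise over three replicate slides.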 The note with it: higher = more signal.
For experiment [10], the system named is Inhibin beta A chain (activin A). The experiment in a line: small molecules binding activin A – biochemical, small-molecule microarray, 635 nm fluorescence scan, primary screen (AID 1107).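 Also: mouse activin A protein probed at 4.33 µg/mL on printed slides; score merges bound-protein fluorescence near 667 nm with spot signal-to-noise.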 Particulars: INHBA, higher = more signal.
Experiment [11] has as its system Human papillomavirus type 1a protein E7 (residues 44-93). Description: small molecules binding HPV E7 44-93 – biochemical, small-molecule microarray, residues 44-93, 635 nm fluorescence, primary screen (AID 1108).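 Also: E7 fragment applied at 1 µg/mL in TBST for 1 h at 4 C; score combines spot fluorescence with its signal to noise ratio.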 Particulars: fluorescence 635 nm, higher = more signal.
The nature of experiment [12]: hepatitis C replication reporter changes, two-sided – Huh7 cells, luciferase reporter, HCV replication inhibitor project, primary screen (AID 1109).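 Also: huh7 hepatoma cells harbouring a luciferase neomycin HCV replicon reporter; luciferase luminescence as measure of HCV replicon replication; test concentration not given here.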 The note with it: Huh7 HCV replicon luciferase reporter, 48 h; higher = more signal.
The target of experiment [13] is Left-right determination factor 2 (Homo sapiens) (UniProt O00292). Description: small molecules binding LEFTY2 protein – biochemical, small-molecule microarray, 635 nm fluorescence scan, primary screen (AID 1110). The note with it: higher = more signal.
The target of experiment [14] is Calmodulin-1 (Homo sapiens) (UniProt P0DP23). Description: small molecules binding calmodulin-1 with EGTA – biochemical, small-molecule microarray, Cy5-labelled CALM1, profiling panel (AID 1111).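 Also: labelled calmodulin applied in Tris saline Tween buffer holding calcium plus EGTA and DTT.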 The note with it: Cy5-CALM1 binding fluorescence, higher = more signal.
Experiment [15] has the same target. Description: small molecules binding Ca-loaded calmodulin-1 – biochemical, small-molecule microarray, Cy5-labelled CALM1, plus calcium, artefact control for SMM control-protein annotation, profiling panel (AID 1112).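 Also: score merges spot fluorescence with signal to noise from triplicate slides.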 The note with it: Cy5-CALM1 binding fluorescence, higher = more signal.
The nature of experiment [16]: probe aWnt5a binding to arrayed compounds – biochemical, biotinylated probe, 635/667 nm fluorescence, primary screen (AID 1113).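 Also: score merges 667 nm fluorescence intensity with signal-to-noise per printed feature.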 Particulars: small-molecule microarray, higher = more signal.
Experiment [17] can be described thus: probe aShh binding to arrayed compounds – biochemical, biotinylated probe, 635/667 nm fluorescence, primary screen (AID 1114).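 Also: probe is biotin-labelled aShh protein from a stem cell growth factor screen; measures binding of labelled protein to compounds printed on the slide; score merges feature fluorescence at 667 nm with signal-to-noise.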 The note with it: small-molecule microarray, higher = more signal.
Experiment [18] is described as follows: probe aNog binding to arrayed compounds – biochemical, biotinylated probe, 635/667 nm fluorescence, primary screen (AID 1115).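 Also: probe is biotinylated aNog protein used at 0.15 µg/mL for 1 h at 4 C; z-score combines 667 nm fluorescence of each spot with its signal to noise.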 The note with it: small-molecule microarray, higher = more signal.
Experiment [19] addresses Torsin-1A-interacting protein 1 (Homo sapiens) (UniProt Q5JTV8). The experiment in a line: compound microarray binding of lysate hLAP1 – cell lysate, small-molecule microarray, COS7 lysate, 635/667 nm fluorescence, primary screen (AID 1116). Particulars: 635 nm fluorescence, higher = more signal.
In experiment [20] the target is Alpha-bungarotoxin (Bungarus multicinctus) (UniProt P60615). The experiment in a line: compounds binding labelled alpha-BTX control protein – biochemical, small-molecule microarray, Alexa647 label, 635/667 nm fluorescence, artefact control for SMM control protein annotation, profiling panel (AID 1117). The note with it: alpha-BTX-A647 binding fluorescence, higher = more signal.

Active and inactive are the calls of the source.

Chain of Alpha-bungarotoxin (Bungarus multicinctus) (P60615 whole entry, looked up): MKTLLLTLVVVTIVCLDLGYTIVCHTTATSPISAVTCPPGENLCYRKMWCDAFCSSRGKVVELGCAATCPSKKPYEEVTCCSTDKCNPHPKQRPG
Chain of Epidermal growth factor receptor (Homo sapiens) (P00533 whole entry, looked up): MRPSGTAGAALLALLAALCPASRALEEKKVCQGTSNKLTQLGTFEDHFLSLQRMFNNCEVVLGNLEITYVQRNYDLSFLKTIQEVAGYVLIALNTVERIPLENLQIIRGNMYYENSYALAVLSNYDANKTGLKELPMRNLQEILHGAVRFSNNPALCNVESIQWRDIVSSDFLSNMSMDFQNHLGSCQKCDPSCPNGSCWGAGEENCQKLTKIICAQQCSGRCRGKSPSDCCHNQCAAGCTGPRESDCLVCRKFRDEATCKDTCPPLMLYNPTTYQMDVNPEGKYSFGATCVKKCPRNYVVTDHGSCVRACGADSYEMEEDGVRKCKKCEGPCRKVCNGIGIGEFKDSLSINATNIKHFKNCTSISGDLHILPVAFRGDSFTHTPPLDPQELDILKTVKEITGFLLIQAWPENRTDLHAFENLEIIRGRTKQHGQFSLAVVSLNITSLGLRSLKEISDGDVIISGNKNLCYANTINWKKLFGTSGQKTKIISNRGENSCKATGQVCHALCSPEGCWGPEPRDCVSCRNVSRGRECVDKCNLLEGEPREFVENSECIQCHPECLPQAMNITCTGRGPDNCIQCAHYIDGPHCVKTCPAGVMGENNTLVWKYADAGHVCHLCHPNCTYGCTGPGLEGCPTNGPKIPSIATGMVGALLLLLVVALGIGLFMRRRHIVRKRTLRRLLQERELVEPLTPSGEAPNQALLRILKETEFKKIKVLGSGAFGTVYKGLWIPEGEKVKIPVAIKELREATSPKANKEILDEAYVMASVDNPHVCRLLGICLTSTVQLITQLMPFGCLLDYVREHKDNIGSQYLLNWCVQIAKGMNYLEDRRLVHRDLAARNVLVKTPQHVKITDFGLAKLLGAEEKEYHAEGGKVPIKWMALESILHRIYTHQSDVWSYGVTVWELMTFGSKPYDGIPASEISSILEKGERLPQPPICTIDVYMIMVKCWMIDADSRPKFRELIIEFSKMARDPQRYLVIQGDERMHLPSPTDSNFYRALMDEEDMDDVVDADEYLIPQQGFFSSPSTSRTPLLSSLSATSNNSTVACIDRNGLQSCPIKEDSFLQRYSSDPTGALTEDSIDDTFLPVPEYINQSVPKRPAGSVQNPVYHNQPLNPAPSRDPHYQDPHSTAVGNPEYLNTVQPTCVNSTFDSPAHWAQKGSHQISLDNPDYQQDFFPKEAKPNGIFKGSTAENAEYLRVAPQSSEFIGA
Chain of Follistatin-related protein 3 (Homo sapiens) (O95633 whole entry, looked up): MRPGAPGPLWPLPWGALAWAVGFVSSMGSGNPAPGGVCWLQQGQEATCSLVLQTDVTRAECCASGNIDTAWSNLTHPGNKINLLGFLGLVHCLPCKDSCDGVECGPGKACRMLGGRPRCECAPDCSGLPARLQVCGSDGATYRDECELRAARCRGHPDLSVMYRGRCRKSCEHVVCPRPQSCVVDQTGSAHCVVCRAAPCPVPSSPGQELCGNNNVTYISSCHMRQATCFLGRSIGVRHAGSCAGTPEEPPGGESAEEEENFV
Chain of Dickkopf-related protein 1 (Homo sapiens) (O94907 whole entry, looked up): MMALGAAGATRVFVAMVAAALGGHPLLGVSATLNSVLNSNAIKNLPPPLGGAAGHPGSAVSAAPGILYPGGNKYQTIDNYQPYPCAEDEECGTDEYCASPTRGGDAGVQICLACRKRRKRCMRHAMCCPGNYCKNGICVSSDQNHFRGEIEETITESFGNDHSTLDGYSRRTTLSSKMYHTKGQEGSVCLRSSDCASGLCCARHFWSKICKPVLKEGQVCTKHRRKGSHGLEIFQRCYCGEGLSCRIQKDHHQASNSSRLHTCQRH
Chain of Fibroblast growth factor 10 (Homo sapiens) (O15520 whole entry, looked up): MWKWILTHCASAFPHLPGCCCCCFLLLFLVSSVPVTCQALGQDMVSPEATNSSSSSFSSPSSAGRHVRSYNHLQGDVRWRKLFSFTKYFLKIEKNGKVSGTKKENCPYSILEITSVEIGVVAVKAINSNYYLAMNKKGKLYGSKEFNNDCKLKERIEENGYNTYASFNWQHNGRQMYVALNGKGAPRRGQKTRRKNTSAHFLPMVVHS
Chain of Torsin-1A-interacting protein 1 (Homo sapiens) (Q5JTV8 whole entry, looked up): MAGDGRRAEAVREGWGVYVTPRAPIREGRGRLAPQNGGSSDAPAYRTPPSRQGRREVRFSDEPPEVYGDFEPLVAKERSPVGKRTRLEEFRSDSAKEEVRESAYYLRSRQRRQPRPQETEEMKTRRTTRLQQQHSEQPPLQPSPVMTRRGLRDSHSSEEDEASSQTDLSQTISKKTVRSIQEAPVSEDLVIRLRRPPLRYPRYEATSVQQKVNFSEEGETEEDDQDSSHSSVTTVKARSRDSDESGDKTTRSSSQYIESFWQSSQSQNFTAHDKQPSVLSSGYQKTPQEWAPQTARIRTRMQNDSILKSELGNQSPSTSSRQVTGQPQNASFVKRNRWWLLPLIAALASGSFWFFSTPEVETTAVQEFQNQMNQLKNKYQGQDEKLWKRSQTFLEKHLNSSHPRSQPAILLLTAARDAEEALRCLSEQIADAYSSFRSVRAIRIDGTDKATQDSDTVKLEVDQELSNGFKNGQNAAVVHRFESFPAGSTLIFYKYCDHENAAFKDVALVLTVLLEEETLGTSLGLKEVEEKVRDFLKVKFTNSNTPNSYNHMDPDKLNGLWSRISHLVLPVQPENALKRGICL
Chain of Left-right determination factor 2 (Homo sapiens) (O00292 whole entry, looked up): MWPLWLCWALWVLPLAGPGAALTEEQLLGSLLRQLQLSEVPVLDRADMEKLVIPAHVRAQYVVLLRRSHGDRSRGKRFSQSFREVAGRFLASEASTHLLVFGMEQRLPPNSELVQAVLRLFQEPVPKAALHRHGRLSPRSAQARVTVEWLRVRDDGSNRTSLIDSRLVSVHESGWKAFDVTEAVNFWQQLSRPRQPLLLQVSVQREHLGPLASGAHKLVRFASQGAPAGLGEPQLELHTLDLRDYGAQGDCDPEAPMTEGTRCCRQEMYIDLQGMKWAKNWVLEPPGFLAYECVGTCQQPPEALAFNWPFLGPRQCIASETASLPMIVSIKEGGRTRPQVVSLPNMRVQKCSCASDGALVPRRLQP

In the case of `O=C1C[C@@H](O)[C@@H](O)[C@@H]2[C@@H]3C(=O)N(c4ccc(F)cc4F)C(=O)[C@@H]3CC[C@@H]12`, the composite z-score in experiment [1] is 0.341; in experiment [2], -0.343; in experiment [3], -0.602; in [5], 0.627; in experiment [6], 0.169; in experiment [7], 0.463. The composite z-score in [8] is 0.447; in [9], 0.612; in experiment [10], 0.199; in experiment [11] it was 0.461; in experiment [13], 0.585; in [14], -0.0799. The composite z-score in [15] was -0.389; in experiment [16] it was 0.441; in experiment [17], -0.221; in experiment [18], -0.22; in experiment [19], 0.408; in experiment [20], -0.157. The z-score in experiment [4] was 0.337 (inactive); in experiment [12], 0.586.
With `CCOC(=O)[C@H](CC(C)C)NC(=O)CCC1CC(OC(=O)NCCc2ccc(F)cc2)CC2(CCCC(COC(=O)NCc3ccccc3)O2)O1` (stereo not given in full), the composite z-score was 0.859 in experiment [1]; -0.273 in experiment [2]; -0.29 in [3]; 1.39 in experiment [5]; 0.808 in experiment [6]; 0.907 in experiment [7]. Further, the composite z-score is 1.01 in experiment [8]; 0.89 in experiment [9]; -0.198 in [10]; 1.37 in experiment [11]; 1.16 in experiment [13]; 0.0292 in [14]. The composite z-score is -0.008 in experiment [15]; -0.113 in [16]; -0.214 in experiment [17]; -0.183 in experiment [18]; 0.575 in experiment [19]; 0.287 in experiment [20]. In addition, the figures for the z-score in experiment [4] and in experiment [12] were -1.19 (inactive) and -1.76, respectively.
Consider `CC1(C)OCC(C(O)C2=CCCCC2=O)CO1` (stereo not given), for which the composite z-score is 1.04 in experiment [1]; -0.137 in experiment [2]; -0.704 in experiment [3]; 0.694 in experiment [5]; 0.999 in [6]; 0.625 in experiment [7]. Moreover, the composite z-score in [8] was determined as 0.859; in [9], 0.717; in [10], 1.6; in experiment [11] it was 0.198; in experiment [13] it was 1.07; in [14] it was 0.465. The composite z-score is -0.927 in experiment [15]; 0.0244 in experiment [16]; -0.276 in experiment [17]; -0.158 in experiment [18]; 0.5 in [19]; 1.16 in experiment [20]. The z-score in experiment [4] is 0.733 (inactive); in experiment [12], -0.751.
For `CCCNC(=O)OC[C@H]1O[C@H](CCON=C[C@@H](OC)[C@H](C)C=CCC(=O)OC)C=C[C@@H]1Oc1ccc(OC)cc1`, the composite z-score was 0.638 in [1]; -0.305 in experiment [2]; -0.528 in [3]; 0.463 in [5]; -0.0589 in experiment [6]; 0.15 in experiment [7]. Besides, the composite z-score was 0.109 in experiment [8]; 0.482 in experiment [9]; 0.717 in experiment [10]; 0.0209 in [11]; 0.453 in [13]; -1.81 in experiment [14]. Also, the composite z-score is -0.848 in [15]; -0.119 in experiment [16]; -0.01 in experiment [17]; -0.318 in experiment [18]; 0.322 in experiment [19]; 0.908 in [20]. For the same compound, the z-score was -0.213 (inactive) in experiment [4] and -1.72 in [12].
With `COc1ccc(O[C@H]2C=C[C@@H](c3ccccc3)O[C@@H]2COC(=O)CCC(C)=NOC(C)CN2CCCCc3nc(C)c(C)cc32)cc1` (stereo not given in full), the composite z-score in [1] is 1.42; in experiment [2], -0.0789; in experiment [3], 0.208; in experiment [5], -0.154; in [6] it was -0.86; in experiment [7], -0.457. For the same compound, the composite z-score is -0.106 in [8]; -0.0649 in experiment [9]; 1.36 in experiment [10]; 0.36 in experiment [11]; -0.106 in experiment [13]; -0.959 in experiment [14]. Also, the composite z-score in [15] is -0.203; in experiment [16] it was -0.157; in [17] it was -0.138; in experiment [18], -0.158; in experiment [19] it was 0.168; in experiment [20] it was -0.47. Also, the z-score in [4] is -0.665 (inactive); in experiment [12], -0.239.
In the case of `CC(C)=C1C(=O)C(c2ccccc2)=C2CN3C(=O)N(CCc4ccccc4)C(=O)[C@]3(Cc3ccc(F)cc3)[C@H]21`, the composite z-score in [1] was -0.0467; in experiment [2] it was 0.993; in experiment [3], 1.21; in [5] it was -0.625; in experiment [6], -0.643; in experiment [7], -2.06. For the same compound, the composite z-score in experiment [8] was -0.655; in experiment [9], -1.92; in [10] it was 0.51; in experiment [11], 0.891; in [13] it was -1.67; in experiment [14], 0.327. Also, the composite z-score is 0.32 in experiment [15]; 0.229 in experiment [16]; 0.0431 in experiment [17]; -0.761 in experiment [18]; -0.248 in experiment [19]; -0.547 in experiment [20]. Also, the z-score was 0.762 (inactive) in [4] and -0.864 in experiment [12].
